In PubChem BioAssay (Tox21):
“And” between values parts separate entries of the source, which are not always exact repeats. Identical values can stand only once. Records with an inconclusive call do not appear. The source made the active and inactive calls. Unless noted, calls come from the whole dose curve; as a rule, active = well fitted curve in the direction sought with a large enough effect in the repeat runs; inconclusive = weak or mixed curves; inactive = no such curve, though single readings can be large; an effect the other way counts as inactive or inconclusive.

Assays:
[1] = qHTS assay for small molecule agonists of the p53 signaling pathway (AID 651631; calls by dose curve; note: nearly all actives have a fitted effect of over 15% in size; note: potency is the fitted concentration of half-maximal effect)
Procedure, shortened: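 HCT-116 p53RE-bla reporter line, 16 h compound treatment at 37 °C, then fluorescence after 2 h with B/G FRET substrate.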

[2] = qHTS assay for small molecules that induce genotoxicity in human embryonic kidney cells expressing luciferase-tagged ATAD5 (AID 651632); note: nearly all actives have a fitted effect of over 15% in size
Procedure, shortened: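 Genotoxicity read-out via ATAD5-luciferase: HEK293T cells, 16 hr compound incubation at 37C, Amplite detection.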

[3] = qHTS assay for small molecule agonists of the p53 signaling pathway - cell viability (AID 651633; calls by dose curve;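 note: p53RE-bla HCT reporter cells with a stable beta-lactamase p53 reporter; series mostly up to about 83 µM; nearly all actives have a fitted effect of over 30% in size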)
Procedure, shortened: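 Viability counter-read: CellTiter-Glo luminescence (30 min, room temperature) in the same p53RE-bla plates. These plates had been exposed to compounds for 16 h at 37 C.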

[4] = qHTS assay for small molecules that induce genotoxicity in human embryonic kidney cells expressing luciferase-tagged ATAD5 - cell viability (AID 651634; calls by dose curve; note: nearly all actives have a fitted effect of over 25% in size)
Procedure, shortened: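 Live-cell protease activity (CellTiter-Fluor, fluorescence) indicates viability. HEK293T cells with luciferase-tagged ATAD5; 15.5 hr compound treatment at 37C.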

[5] = qHTS assay for small molecule disruptors of the mitochondrial membrane potential - cell viability (AID 720634; calls by dose curve;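 note: human HepG2 liver cancer cells; series mostly up to about 83 µM; nearly all actives have a fitted effect of over 20% in size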)
Procedure, shortened: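 Human hepatoma HepG2 cells were treated for 1 hr with test chemicals, then given m-MPI dye and CellTiter-Glo. Cell viability reflects luminescence proportional to cellular ATP.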

[6] = qHTS assay for small molecule disruptors of the mitochondrial membrane potential (AID 720635); note: potency is the fitted concentration of half-maximal effect
Procedure, shortened: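 Mitochondrial membrane potential tracked with Mito-MPS dye, red aggregates (ex 540/em 590 nm) against green monomers (ex 490/em 535 nm). Compound treatment 1 hr at 37C, dye 30 min in HepG2.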

[7] = qHTS assay to test for compound auto fluorescence at 590 nm (red) in HepG2 cells (AID 720674)
Procedure, shortened: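 Red autofluorescence (Ex/Em 540/590 nm, Rose Bengal sodium equivalents) was measured in HepG2 cells, 2,000 per well in MEM plus 10% FBS, plated overnight at 37 C. Readings were taken 1 hr after adding 23 nL compound or DMSO, at 37 C and 5% CO2.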

[8] = qHTS assay to test for compound auto fluorescence at 535 nm (green) in HepG2 cells (AID 720675)
[9] = qHTS assay to test for compound auto fluorescence at 460 nm (blue) in HEK293 cells (AID 720678); note: potency is the fitted concentration of half-maximal effect
Procedure, shortened: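 Intrinsic compound fluorescence is recorded in live HEK293 cultures after overnight incubation at 37C, 5% CO2, using excitation 405 nm and emission 460 nm. Values are referenced to triamterene.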

[10] = qHTS assay to test for compound auto fluorescence at 590 nm (red) in HEK293 cells (AID 720679)
Procedure, shortened: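 Red autofluorescence, HEK293 cells: 2,000 cells/well; attach 4-5 hr 37C; add 23 nL cpd or DMSO; incubate o/n 37C 5% CO2; read Ex540/Em590; Rose Bengal sodium reference.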

[11] = qHTS assay to test for compound auto fluorescence at 535 nm (green) in HEK293 cells (AID 720680)
[12] = qHTS assay to test for compound auto fluorescence at 535 nm (green) in HEK293 cell free culture (AID 720682)
Procedure, shortened: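 Steps: dispense DMEM/10% FBS into empty wells; pin in compound or DMSO; measure fluorescence at 485/535 nm. Values are fluorescein equivalents.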

[13] = qHTS assay to test for compound auto fluorescence at 590 nm (red) in HEK293 cell free culture (AID 720683)
Procedure, shortened: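 Red-channel autofluorescence of compounds in culture medium (DMEM, 10% FBS), no cells, measured at 540/590 nm. Rose Bengal sodium is the reference fluorophore for equivalence.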

[14] = qHTS assay to test for compound auto fluorescence at 590 nm (red) in HepG2 cell free culture (AID 720684)
Procedure, shortened: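 Plate contents were MEM with 10% FBS plus test compound or DMSO, no cells. Fluorescence was recorded with 540 nm excitation and 590 nm emission.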

[15] = qHTS assay to test for compound auto fluorescence at 460 nm (blue) in HepG2 cell free culture (AID 720685); note: potency is the fitted concentration of half-maximal effect
Procedure, shortened: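 Compound (23 nL) or DMSO pinned into cell-free MEM with 10% FBS; blue fluorescence read at 405/460 nm excitation/emission, expressed as auto-fluorescence equivalency to triamterene.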

[16] = qHTS assay to test for compound auto fluorescence at 535 nm (green) in HepG2 cell free culture (AID 720686)
[17] = qHTS assay to test for compound auto fluorescence at 460 nm (blue) in HepG2 cells (AID 720687); note: potency is the fitted concentration of half-maximal effect
Procedure, shortened: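 Blue-channel autofluorescence (Ex/Em 405/460 nm, triamterene-equivalent) was measured after 1 hr compound exposure at 37 C, 5% CO2. Cells were HepG2, plated overnight at 37 C in MEM plus 10% FBS.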

[18] = qHTS assay to test for compound auto fluorescence at 460 nm (blue) in HEK293 cell free culture (AID 720681)
Procedure, shortened: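 Blue fluorescence (Ex 405/Em 460 nm, triamterene-equivalent) was read immediately after pin transfer of compound or DMSO into medium (DMEM, 10% FBS) without cells.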

[19] = biological target: Glucocorticoid receptor (Homo sapiens) (UniProt P04150); test: qHTS assay to identify small molecule agonists of the glucocorticoid receptor (GR) signaling pathway (AID 720691; active = well fitted activation curve with a large enough effect in the signal ratio in the repeat runs, not every such curve was filed as active; the % refers to the signal ratio)
Procedure, shortened: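 Beta-lactamase reporter activity, read as fluorescence intensity, was measured in GR-bla HeLa cells exposed to compounds for 18 h at 37 C and then loaded with LiveBLAzer B/G FRET substrate for 2 h at room temperature.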

[20] = biological target: Glucocorticoid receptor (Homo sapiens) (UniProt P04150); test: qHTS assay to identify small molecule antagonists of the glucocorticoid receptor (GR) signaling pathway (AID 720692; active = well fitted inhibition curve with a large enough effect in the signal ratio in the repeat runs, not every such curve was filed as active; the % refers to the signal ratio)
Procedure, shortened: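 Fluorescence from cleaved LiveBLAzer B/G FRET substrate reports GRE-driven beta-lactamase in HeLa cells; compounds are tested against 5 nM dexamethasone (final) over 18 h at 37 C, substrate incubation 2 h at room temperature.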

Measured: Potency
Tags give direction and shape of the fitted curve or compound fluorescence and quenching.

Sequence of Glucocorticoid receptor (Homo sapiens) (P04150 whole entry, looked up): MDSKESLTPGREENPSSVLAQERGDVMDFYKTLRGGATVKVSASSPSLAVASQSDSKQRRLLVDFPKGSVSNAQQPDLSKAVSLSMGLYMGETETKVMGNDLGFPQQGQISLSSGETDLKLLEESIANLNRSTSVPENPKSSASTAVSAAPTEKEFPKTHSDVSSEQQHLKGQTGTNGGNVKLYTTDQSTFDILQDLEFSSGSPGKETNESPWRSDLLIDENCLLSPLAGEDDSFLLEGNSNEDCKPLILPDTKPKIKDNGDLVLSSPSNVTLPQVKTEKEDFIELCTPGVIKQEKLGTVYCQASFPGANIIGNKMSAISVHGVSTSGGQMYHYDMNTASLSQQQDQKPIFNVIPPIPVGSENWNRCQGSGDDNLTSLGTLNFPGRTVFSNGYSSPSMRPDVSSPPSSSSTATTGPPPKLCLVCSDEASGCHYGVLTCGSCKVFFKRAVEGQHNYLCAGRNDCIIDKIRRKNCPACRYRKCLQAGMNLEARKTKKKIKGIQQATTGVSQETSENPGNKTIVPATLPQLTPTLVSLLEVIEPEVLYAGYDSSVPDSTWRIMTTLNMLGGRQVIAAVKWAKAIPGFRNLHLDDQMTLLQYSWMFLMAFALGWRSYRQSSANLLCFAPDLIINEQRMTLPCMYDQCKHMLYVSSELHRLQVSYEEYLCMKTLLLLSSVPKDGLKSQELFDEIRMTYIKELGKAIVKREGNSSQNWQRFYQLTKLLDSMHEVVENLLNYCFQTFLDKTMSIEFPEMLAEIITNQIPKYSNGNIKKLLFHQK

Nc1nc(N)c2nc(-c3ccccc3)c(N)nc2n1
active: [1] 26.6 µM and 15.5 µM and 34.4 µM | [9] 14.1 µM [fluorescent] and 31.6 µM [fluorescent] and 35.5 µM [fluorescent] | [15] 12.6 µM [fluorescent] and 39.8 µM [fluorescent] | [17] 12.6 µM [fluorescent] and 39.8 µM [fluorescent]
not listed: [18] | [19] | [20]
inactive: all other assays above

CC(=O)OCCC(C)C
not listed: [4]
inactive: all other assays above

CC(C)(C)NC[C@H](O)COc1nsnc1N1CCOCC1
not listed: [9] | [18]
inactive: all other assays above

COc1ccc(N)c(OC)c1
active: [6] 54.5 µM
not listed: [18]
inactive: all other assays above

C[Si](C)(C)N[Si](C)(C)C
not listed: [2]
inactive: all other assays above

Cc1ccncc1
inactive: all assays above

Oc1ccc(Cc2ccccc2O)cc1
active: [6] 11 µM and 27.3 µM
inactive: all other assays above

COc1c2ccoc2cc2oc(=O)ccc12
not listed: [18]
inactive: all other assays above

Cc1ccc(C)c(S(=O)(=O)O)c1
not listed: [2] | [18] | [19] | [20]
inactive: all other assays above

CC(O)CNCC(C)O (configuration not stated)
not listed: [1] | [4] | [18] | [19] | [20]
inactive: all other assays above

CC1=CC(=O)CC(C)(C)C1
not listed: [2] | [9]
inactive: all other assays above

Nc1cccc(C(F)(F)F)c1
not listed: [2] | [9] | [19] | [20]
inactive: all other assays above

Cc1ccc(Cl)cc1
not listed: [1] | [4]
inactive: all other assays above

CC[N+](CC)(CC(=O)Nc1c(C)cccc1C)Cc1ccccc1
not listed: [1] | [6] | [18] | [19] | [20]
inactive: all other assays above

O=C(Cl)c1ccc(C(=O)Cl)cc1
not listed: [1] | [4]
inactive: all other assays above

CC(CN1c2ccccc2Sc2ccccc21)N(C)C (configuration not stated)
not listed: [1] | [6] | [9] | [19] | [20]
inactive: all other assays above
